Bioassay records from PubChem.
Lassa entry: blocks Lassa virus binding or cell entry | Lassa virus pseudotyped entry inhibition, cell-based qHTS | Potency, µM (doses to about 49.2 µM), inactives show at the top dose activity change, negative = inhibition, most hits filed as inhibitors | 18,000 compounds, 4.1% hits
Marburg entry: Marburg virus entry inhibition. AID 720532. Potency, µM (highest dose often 49.2 µM), for inactives: at the top dose activity change, negative = inhibition, usual class: inhibitors. 18,000 compounds, 6.5% hits. Marburg virus pseudotype entry/binding inhibition, cell-based
* hit, by the source's call; ! = a repeat was not active; [ ] = another dose, or the depositor's remark. Hits are enriched below; roughly 8% of the tested compounds scored in any of these assays. The call rests on the fitted dose curve; tested in HEK293 cells. On the % scale 0 is the no-effect control and ±100 the full control effect; potency means the concentration at half of the fitted maximal effect.

For C=C[C@H]1C[C@H]2C=C(C)COP(=O)(O2)O1 the results were Lassa entry 39.5% and Marburg entry -5.0%.
Screening O=C(Nc1ccc(O)c2c(=O)cc(-c3ccccc3Cl)oc12)c1ccc(Cl)cc1Cl returned Lassa entry -8.2% and Marburg entry -7.0%.
C=C1C(=C/C=C2\CCC[C@]3(C)[C@@H]([C@H](C)/C=C/[C@@H](O)C4CC4)CC[C@@H]23)C[C@@H](O)C[C@@H]1O was read as Lassa entry 14.1µM* and Marburg entry -24.8%.
For CC(C)=CCCC(C)=CCON=C1C[C@@H](O)[C@@H](O)[C@@H]2[C@H]3C(=O)N(c4ccc(F)cc4F)C(=O)[C@@H]3CC[C@H]12 the results were Lassa entry 7.9%[8.59 µM] and Marburg entry inconclusive.
For CCN(CC)CCOC(=O)C1(c2ccccc2)CCCC1 the results were Lassa entry -25.5% and Marburg entry -31.3%.
Screening CCOC(=O)CN1C(=O)NC(c2cccc(F)c2)C(C(C)=O)=C1C (stereo unspecified) returned Lassa entry 4.5%[8.59 µM] and Marburg entry 12.7%[8.59 µM].
Screening C=C1C(=O)O[C@@H]2[C@H]3O[C@]3(C)CCC=C(C)CC[C@@H]12 returned Lassa entry 22.4µM* and Marburg entry 15.8µM*.
`O=C(O)C1=CC(=C(c2ccc(O)c(C(=O)O)c2)c2ccc(O)c(C(=O)O)c2)C=CC1=O` gave Lassa entry 2.6% and Marburg entry 0.445µM*.
For CCOC(=O)C1=CC2(CC)CCCN3CCc4c(n1c1ccccc41)C32 (stereo unspecified) the results were Lassa entry inconclusive and Marburg entry -14.7%.
For C[C@]12CCC3C(CC[C@]4(O)CC(O)CC[C@@]34C=O)[C@]1(O)CCC2C1=CC(=O)OC1 (stereo partly specified) the results were Lassa entry 11.2µM* and Marburg entry 10µM*.
For CS(=O)(=O)CCNCc1cc(-c2cc3c(Nc4ccc(OCc5cccc(F)c5)c(Cl)c4)ncnc3s2)cs1 the results were Lassa entry -69.3% and Marburg entry inconclusive.
For Nc1ccc(/C=C/c2ccc(N)cc2S(=O)(=O)O)c(S(=O)(=O)O)c1 the results were Lassa entry -4.8% and Marburg entry 25.1µM*.
COC1=CC(=O)C(C(=O)c2ccccc2)=CC1=O was read as Lassa entry -3.6% and Marburg entry 10.3%.
For C=CCN=C1N[C@@H](c2ccccc2)[C@H](C(=O)OC)[C@@H](C)N1CC the results were Lassa entry 4.7%[8.59 µM] and Marburg entry -24.9%[8.59 µM].
`COC(=O)[C@@]1(C=C2c3ccc(OC)cc3[C@@H](OC)[C@@H]2C)[C@@H]2C=CC[C@@H]21` gave Lassa entry -25.6%[8.59 µM] and Marburg entry -11.0%[8.59 µM].
`CCCCn1c(C)cc2c(c1=O)[C@H]1O[C@](CCCC)(Cc3cc(C#N)ccc31)O2` gave Lassa entry 13.8%[8.59 µM] and Marburg entry inconclusive.
CCCCNCC(O)c1ccc(O)cc1 (stereo unspecified) was read as Lassa entry -2.1% and Marburg entry 5.7%.
Nc1nonc1-c1nc2cnccc2n1C1CCCCC1 was read as Lassa entry 41.7% and Marburg entry inconclusive.
`C[C@H]1[C@@H](C(=O)N2CCCC2)CC(=NOCc2ccccc2)C(=NOCc2ccccc2)C[C@H]1c1ccccc1` gave Marburg entry -29.4%[8.59 µM].
Screening Cc1c(-c2ccc(Cl)cc2)noc1C1CCN(CCc2ccccc2)CC1 returned Lassa entry 0.0% and Marburg entry inconclusive.
CC[C@H]1OC(=O)[C@H](C)[C@@H](O[C@H]2C[C@@](C)(OC)[C@@H](O)[C@H](C)O2)[C@H](C)[C@@H](O[C@@H]2O[C@H](C)C[C@H](N(C)C)[C@H]2O)[C@](C)(O)C[C@@H](C)[C@@H]2N[C@@H](COCCOC)O[C@@H]([C@H]2C)[C@]1(C)O was read as Lassa entry -1.4% and Marburg entry 7.08µM*.
COc1ccc(-c2nn3ncccc3c2-c2ccnc(Nc3cccc(C(F)(F)F)c3)n2)cc1 was read as Lassa entry inconclusive and Marburg entry 12.5µM*.
For CC(=O)C1=CN(CCC=Cc2ccccc2)C(=O)NC1c1ccccc1 (stereo unspecified) the results were Lassa entry -19.8%[8.59 µM] and Marburg entry inconclusive.
Screening O=C1C2CC=CCC2C(=O)N1SC(Cl)(Cl)Cl (stereo unspecified) returned Lassa entry 10µM* and Marburg entry inconclusive.
`NCCCCCCNS(=O)(=O)c1ccc2c(Cl)cccc2c1` gave Lassa entry 28.2µM* and Marburg entry 12.6µM*.
Screening CCCCCCCC(=O)CC[C@@H]1[C@@H](C/C=C\CCCC(=O)OC(C)C)[C@@H](O)C[C@H]1O returned Lassa entry 15.8µM* and Marburg entry inconclusive.
Screening CN(C)c1ccc2[nH]c(O)c(C=Nc3ccc(S(N)(=O)=O)cc3)c2c1 returned Marburg entry -21.6%.
COC(=O)Nc1nc2ccc(Oc3cccc(NC(=O)Nc4cc(C(F)(F)F)ccc4F)c3)cc2[nH]1 was read as Lassa entry -50.3% and Marburg entry inconclusive.
For COc1cccc(/C=C/C(=O)O)c1C(C)C the results were Lassa entry -0.8% and Marburg entry 6.6%.
Screening CCC[C@H]1CN(c2ccccc2)C(=O)[C@H]1CC(=O)Nc1ccc(OC)cc1 returned Lassa entry 10.5% and Marburg entry 3.8%.
For COc1ccc(CC(N)C(=O)N[C@H]2[C@@H](O)[C@H](n3cnc4c(N(C)C)ncnc43)O[C@@H]2CO)cc1 (stereo partly specified) the results were Lassa entry 1.26µM* and Marburg entry 6.31µM*.
`C#Cc1cccc(Nc2ncnc3cc(OCCOC)c(OCCOC)cc23)c1` gave Lassa entry inconclusive and Marburg entry -4.3%.
CCCCCCN1C(=O)CC[C@@]23C1=NC(C(=O)OC)=C(C(=O)OC)[C@@H]2N(Cc1ccccc1)c1ccccc13 was read as Lassa entry -17.1%[8.59 µM] and Marburg entry -28.3%[8.59 µM].
For COC(=O)CC=C1c2ccc3c(c2[C@@H](OC)[C@@H]1C)OCO3 the results were Lassa entry -1.9%[8.59 µM] and Marburg entry -6.1%[8.59 µM].
For Cc1cc2c(c(=O)n1Cc1ccccc1)[C@H]1O[C@](c3ccsc3)(Cc3cc(C#N)ccc31)O2 the results were Lassa entry -18.2%[8.59 µM] and Marburg entry 0.6%[8.59 µM].
Screening COc1cccc(-c2cc3c(c(OC)c2)OCCN(Cc2ccccc2O)C3)n1 returned Lassa entry 5.62µM* and Marburg entry -20.8%.
COC(=O)c1cc(CNC(=O)c2ccccc2OC)cc(NC(=O)c2ccccc2F)c1 was read as Lassa entry inconclusive and Marburg entry -26.5%.
Screening CC[C@@]1(O)C[C@H](O[C@H]2C[C@H](N(C)C)[C@H](O[C@H]3C[C@H](O)[C@H](O[C@H]4CCC(=O)[C@H](C)O4)[C@H](C)O3)[C@H](C)O2)c2c(cc3c(c2O)C(=O)c2c(O)cccc2C3=O)[C@H]1C(=O)OC returned Lassa entry 8.91µM* and Marburg entry inconclusive.
For COc1cc2c(cc1OC)[C@@H]1O[C@](CCCCN3C(=O)c4ccccc4C3=O)(C2)Oc2c1c(=O)oc1ccccc21 the results were Lassa entry -0.9%[8.59 µM] and Marburg entry 2.7%[8.59 µM].
Screening CCCCCCCCc1[se]c2ccccc2c1I returned Lassa entry 3.6% and Marburg entry 1.4%.
